Hits are enriched below; roughly 13% of the tested compounds scored in any of these assays.
Sfp PPTase inh – qHTS Assay for Inhibitors of Bacillus subtilis Sfp phosphopantetheinyl transferase (PPTase); Biochemical Sfp PPTase activity, qHTS; Potency, µM, for inactives: largest response in the series, negative = inhibition, usual class: inhibitors; hit rate 3.5% among 310,000; AID 1490, 2009;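 further: the enzyme is Sfp with the accession as filed and its product quenches rhodamine fluorescence; potency means the concentration at half of the fitted maximal effect; 0% = enzyme reaction without inhibitor and -100% = no enzyme wells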
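Reaction rates are the 30-min fluorescence difference (ex 525, em 598 nm) in wells containing 15 nM Sfp, 5 uM rhodamine-CoA and 12.5 uM BHQ-2-YbbR at pH 7.6 with 10 mM MgCl2.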
KDM4E inh – qHTS Assay for Inhibitors of Human Jumonji Domain Containing 2E (JMJD2E) | Lysine-specific demethylase 4E (Homo sapiens), B2RXH2 | JMJD2E catalytic domain, FDH-coupled NADH fluorescence (FDH is formaldehyde dehydrogenase) | Potency, µM (titrated, usually from 57.1 µM), for the others: at the top dose activity change, negative = inhibition, hits mostly inhibitors | hit rate 1.6% among 230,000 | AID 2147, 2009; active means well fitted inhibition curve with a large enough effect, not every such curve was filed as active; inconclusive means small, poorly fitted or top-dose-only effect, or another doubt; inactive means no such curve, though single readings can be large or run the other way;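 further: potency means the concentration at half of the fitted maximal effect; 0% = wells with enzyme and -100% = buffer wells without enzyme; nearly all actives have a fitted effect of over 50% in size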
Target sequence (B2RXH2 1-337 limits assumed): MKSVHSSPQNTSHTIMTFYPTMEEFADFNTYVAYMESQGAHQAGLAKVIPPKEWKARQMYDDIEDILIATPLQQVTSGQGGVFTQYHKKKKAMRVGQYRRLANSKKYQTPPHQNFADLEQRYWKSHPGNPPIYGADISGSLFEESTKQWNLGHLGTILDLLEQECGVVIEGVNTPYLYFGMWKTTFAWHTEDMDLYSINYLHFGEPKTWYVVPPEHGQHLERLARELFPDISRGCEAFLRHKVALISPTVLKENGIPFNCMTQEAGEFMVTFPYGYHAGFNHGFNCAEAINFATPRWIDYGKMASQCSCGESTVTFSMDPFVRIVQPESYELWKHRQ
ALDH1A1 inh – qHTS Assay for Inhibitors of Aldehyde Dehydrogenase 1 (ALDH1A1). Aldehyde dehydrogenase 1A1 (Homo sapiens), P00352. Purified ALDH1A1, NADH fluorescence, propionaldehyde substrate. Potency, µM (titrated, usually from 75.3 µM), without a hit: at the highest dose activity, negative = inhibition, usual class: inhibitors. hit rate 7.3% among 220,000; active means well fitted inhibition curve with a large enough effect, not every such curve was filed as active; inconclusive means small, poorly fitted or top-dose-only effect, or another doubt; inactive means no such curve, though single readings can be large or run the other way;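 further: potency means the concentration at half of the fitted maximal effect; plate controls were no enzyme wells and a reference inhibitor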
Target sequence (P00352 whole entry, looked up): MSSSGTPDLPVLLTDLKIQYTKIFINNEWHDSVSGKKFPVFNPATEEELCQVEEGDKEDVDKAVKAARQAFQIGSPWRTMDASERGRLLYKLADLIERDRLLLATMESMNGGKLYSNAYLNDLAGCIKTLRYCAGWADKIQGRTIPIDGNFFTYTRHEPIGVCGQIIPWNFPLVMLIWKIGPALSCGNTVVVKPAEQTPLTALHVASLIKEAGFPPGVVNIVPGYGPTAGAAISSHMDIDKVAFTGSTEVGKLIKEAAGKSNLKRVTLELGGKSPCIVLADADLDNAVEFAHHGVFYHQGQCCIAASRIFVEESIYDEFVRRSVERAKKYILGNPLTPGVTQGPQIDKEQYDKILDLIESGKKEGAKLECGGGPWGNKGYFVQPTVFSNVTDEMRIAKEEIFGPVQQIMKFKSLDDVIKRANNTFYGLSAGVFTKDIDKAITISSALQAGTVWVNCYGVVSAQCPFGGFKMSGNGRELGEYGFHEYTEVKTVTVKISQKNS
miR-21 act – qHTS Assay for Modulators of miRNAs and/orActivators of miR-21; HeLa miR-21 FLuc reporter, luciferase, 48 h; Potency, µM (series often up to 38.3 µM), inactives show at the top dose activity change, positive = activation, most hits filed as activators; 340,000 tested, under 10 active; AID 2288, 2010;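 further: % of control where 0% means no effect; miR-21 action dims this reporter so a rising signal means less miR-21 action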
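HeLa cells endogenously expressing miR-21, stably carrying CMV-driven firefly luciferase with a downstream miR-21 binding site, 2000 cells/well. Titrations up to approximately 40 uM, 48 hours; luciferase luminescence read.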
Lamin A splicing – qHTS Assay for Modulators of Lamin A Splicing; HeLa LMNA splicing GFP/RFP minigene ratio, 48 h; hit rate 0.01% among 200,000; Potency, µM (titrated, usually from 46.1 µM), without a hit: at the highest dose ratio change, negative = inhibition, hits mostly inhibitors; active means well fitted inhibition curve with a large enough effect in the signal ratio, with a control signal flat, not every such curve was filed as active; inconclusive means small, poorly fitted or top-dose-only effect, or effect the other way, or a change in a side signal; the % refers to the signal ratio; further: potency means the concentration at half of the fitted maximal effect; on the % scale 0 is the no-effect control and ±100 the full control effect
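Read-out is the ratio of GFP to DsRed2 object intensity, acquired by 488 nm laser-scanning cytometry on HeLa lamin A-EGFP minigene reporter cells. Compound incubation 48 hrs at 37 °C in Opti-MEM with 2% FBS; DMSO 0.5% final.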
G9a block – qHTS Assay for Inhibitors of Histone Lysine Methyltransferase G9a; Histone-lysine N-methyltransferase EHMT2 (Homo sapiens), Q96KQ7; G9a H3K9 monomethylation, AlphaScreen, 2 h; Potency, µM (series often up to 102 µM), for the others: top-dose activity, negative = inhibition, hits mostly inhibitors; hit rate 8.8% among 350,000; AID 504332, 2011; further: potency means the concentration at half of the fitted maximal effect; on the % scale 0 is the no-effect control and ±100 the full control effect; nearly all actives have a fitted effect of over 75% in size
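Compounds were preincubated with 20 nM G9a for 15 min, after which biotinylated H3K9 peptide (500 nM) and SAM (20 uM) started a 2 h room-temperature reaction. Monomethylated product was quantified by antibody-based AlphaScreen chemiluminescence.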
Numbers without * were called inactive; ? = inconclusive; . = no result given; ! = repeats disagree; [ ] = another dose, or the depositor's remark. Unless noted, the call rests on the fitted dose curve; in most records, active means well fitted curve in the direction sought with a large enough effect; inconclusive means small, poorly fitted or top-dose-only effect, or another doubt; inactive means no such curve, though single readings can be large; an effect the other way counts as inactive or inconclusive.

SMILES	Sfp PPTase inh	KDM4E inh	ALDH1A1 inh	miR-21 act	Lamin A splicing	G9a block
CC(C)N(Cc1ccccc1)C(=O)CN1C(=O)NC(Cc2ccccc2)(c2ccccc2)C1=O (stereo unspecified)	1.2%	.	.	0.1%	.	9.1%
COc1ccc(-c2[nH]ncc2/C=N\NS(=O)(=O)c2ccc(Cl)cc2)cc1	14.4%	10.5%	?	5.2%	?	11.0%[12.7 µM]
COc1ccc(N=NC2C(=O)N(c3ccccc3)N=C2C)cc1 (stereo unspecified)	-5.2%	.	.	2.6%	.	?
CC(=O)N1CCC(=NNc2ccc(S(N)(=O)=O)cc2[N+](=O)[O-])CC1	11.0%	-4.8%	.	0.7%	.	3.9%[59 µM]
Cc1ccc(/C=C2/SC(=S)N(CC(=O)Nc3ncc(Cc4ccc(C)cc4)s3)C2=O)cc1	-1.7%	4.7%	2.5%	-1.3%	11.2%	9.9%
COCCCNC(=O)Cn1c(=O)n(-c2ccc(C)cc2)c(=O)c2c1c1cc(C)ccc1n2C	.	.	.	-0.2%	10.8%[46 µM]	4.4%[59 µM]
Cc1cccc(-c2c3c(=O)n(C)c(=O)n(C)c3c3cnc4ccccc4n23)c1	.	.	.	-2.6%	.	1.2%[59 µM]
COc1ccc(OC)c(NC(=O)CSc2nnc(-c3ccco3)n2-c2ccc(C(=O)O)cc2)c1	56.2µM*	-4.3%	25.1µM*	-3.9%	-6.6%	?
c1ccc(Cn2cc(CN3CCCCO3)c(-c3ccc4c(c3)OCO4)n2)cc1	8.4%	-12.9%	31.6µM*	-1.2%	.	13.4%
O=C1/C(=C/c2ccc(O)cc2)SC(=S)N1Cc1cccnc1	-5.4%	-1.6%	?	0.4%	3.6%	-44.8%[59 µM]
Cc1ccc(C(C)C)c(OCC(=O)Nc2ccc(N3CCOCC3)cc2N2CCOCC2)c1	.	.	.	.	.	25.1µM*
Cc1nn(-c2ccccc2)c(C)c1/C=C1\C(=O)N(C)C(=S)N1C	-0.1%	4.0%	2.1%	4.7%	-12.2%[46 µM]	?
C#CCn1c(O)c(N=NC(=O)CNC(=O)c2cccnc2)c2ccccc21	16.8%	.	.	-5.8%	.	-80.7%
CN1CC(=O)NC1=NC(=O)c1ccc(Cl)c(S(=O)(=O)N2CCCCCC2)c1	-8.8%	6.0%	11.8%	-11.0%	8.6%	-20.6%[59 µM]
CCOc1cc(-c2nc(-c3ccc(-c4ccc(C)cc4)nc3OC)no2)cc(OCC)c1OCC	.	.	.	-0.3%	.	8.8%[59 µM]
CC(C)Cc1nc2ccc(N)cc2[nH]1	19.0%	35.5µM*	4.6%	-13.2%	0.8%[46 µM]	?
COc1cccc(-c2nc(N3CCCCC3C)c3ccccc3n2)c1O (stereo unspecified)	-17.7%	1.6%	-10.7%	12.9%	?	44.7µM*
Cc1ccc(-c2csc3ncnc(N4CCN(C(=O)c5ccccc5)CC4)c23)cc1	?	-0.4%	12.6µM*	27.6%	?	-0.2%[12.7 µM]
CC1(C)C=C2C(=NN(c3ccccc3)C(N)=C2C#N)CO1	44.7µM*	.	.	-7.5%	.	6.31µM*
NC(=O)Cn1ccc(O)c(Cc2ccc(Cl)cc2Cl)c1=O	-2.2%	.	.	-2.5%	.	9.2%[2.33 µM]
O=C(COc1ccc2c(-c3ccccc3)cc(=O)oc2c1)Nc1ccc(CCO)cc1	-4.6%	.	.	14.0%	.	13.8%
CC(=O)N1c2ccccc2Sc2ccccc21	22.9%	.	.	-5.9%	.	12.4%
O=C(NCC1CCCO1)C(c1ccncc1)N(Cc1ccc(F)cc1)C(=O)CN1C(=O)c2ccccc2S1(=O)=O (stereo unspecified)	6.0%	-7.1%	12.6µM*	2.5%	-6.8%	1.4%[59 µM]
COc1ccc(OCCC(=O)OCC(=O)NC2CCCCCCC2)cc1	13.4%	-21.3%	15.8µM*	-4.6%	0.0%[9.22 µM]	12.4%
S=c1[nH]nc(COc2ccccc2)n1/N=C/c1ccccn1	-70.2%	-3.4%	?	-3.6%	4.8%	?
SMILES	Sfp PPTase inh	KDM4E inh	ALDH1A1 inh	miR-21 act	Lamin A splicing	G9a block
Cc1cc(C)cc(N(C(=O)c2sc(C)nc2C)C(C(=O)NC(C)(C)C)c2ccncc2)c1 (stereo unspecified)	13.9%	0.7%	6.2%	1.7%	?	9.2%
COc1cc(Nc2nc(-c3ccccc3)c3cc(C)ccc3n2)cc(OC)c1OC	-25.7%	-5.8%	2.4%	18.6%	-0.8%	39.8µM*
Cc1cc(O)c(C=O)c2c1C(=O)Oc1c(COC(=O)/C=C/C(=O)O)c(O)c(C(=O)O)c(C)c1O2	-52.1%	?	4.47µM*	.	.	?
O=C(NCCC1CCCCN1S(=O)(=O)c1ccccc1)C(=O)NCCN1CCOCC1 (stereo unspecified)	.	.	.	.	.	9.5%[0.501 µM]
O=C(CSc1nc2ccccc2n1CCc1ccccc1)N1CCOCC1	5.0%	1.3%	-4.8%	-5.7%	-10.8%	50.1µM*
COc1cccc(C2=NOC(C(=O)N3CCc4ccccc4C3)C2)c1 (stereo unspecified)	5.3%	-9.4%	-3.1%	-11.8%	-11.2%	7.94µM*
Oc1c(C(c2ccccc2Cl)N2CCN(Cc3ccccc3)CC2)sc2nc(-c3ccco3)nn12 (stereo unspecified)	.	.	.	7.2%	?	?
Cc1ccc(C(C)C)c(OCC(=O)NN=C(CCl)CCl)c1	50.1µM*	-27.6%	.	-6.8%	.	.
C#CCOCCOCCOCCNc1nc(N2CCN(C(=O)Cn3cc(CC(C)O)nn3)CC2)nc(N2CCN(C(=O)[C@H](C)n3cc(CCCN=C(N)N)nn3)CC2)n1 (stereo partly specified)	0.6%	-26.6%	2.0%	-3.7%	-7.1%	7.08µM*
Oc1ccc(C2=CSC3=NCCN23)cc1O	89.1µM*	.	.	-17.3%	.	36.3%[0.501 µM]
CCc1ccc(NC(=O)Cn2c(C(=O)OC)cc3oc(C)cc32)cc1	.	.	.	-5.0%	.	-28.9%[59 µM]
Oc1ccc2ccccc2c1CNc1cnc2ccccc2c1	28.2µM*	?	?	-28.8%	-22.0%	1.41µM*
CSc1ccccc1C(=O)NC1CCSc2ccccc21 (stereo unspecified)	7.3%	.	.	-12.4%	.	39.8µM*
CC(C(=O)N(C)Cc1ccccc1)N1CCN(C/C=C/c2ccccc2)CC1 (stereo unspecified)	-13.3%	?	-10.5%	1.4%	8.2%[46 µM]	20µM*
COc1ccc(OCC(O)CN(CC(O)COc2ccc(OC)cc2)c2cccc(O)c2)cc1 (stereo unspecified)	4.6%	.	.	29.3%	.	50.1µM*
CCOc1ccc(C2=NNC(c3cccs3)=Nc3ccc(OC)cc32)cc1	-11.6%	-1.3%	-9.9%	-48.7%	?	11.2µM*
CCOC(=O)c1cc(C#N)c(SCC(=O)Nc2ccc(C(C)=O)cc2)[nH]c1=O	-1.6%	?	.	-21.0%	.	?
COc1cc(/C=N/N2C(C)CCCC2C)cc(OC)c1O (stereo unspecified)	?	.	.	-1.7%	.	?
